Test [1] can be described thus: NCI Yeast Anticancer Drug Screen. Data for the rad50 strain (AID 155).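 Also: 0% = growth of vehicle-only cultures of the same strain.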 The settings on record: S. cerevisiae rad50 strain growth inhibition, active compounds read high. The method in brief: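 Yeast carrying a defined DNA repair defect were exposed to test compounds, and growth was compared with vehicle-treated controls to give percent inhibition.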
A short description of test [2]: NCI Yeast Anticancer Drug Screen. Data for the mec2-1 strain (AID 157). The settings on record: S. cerevisiae mec2-1 strain, active compounds read high. The procedure, abridged:
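Test agents were screened against the mec2-1 yeast strain, with defined DNA repair or cell cycle alteration. Growth was scored as inhibition against vehicle-only controls.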

Test [3] in a line: NCI Yeast Anticancer Drug Screen. Data for the sgs1 mgt1 strain (AID 161).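 Also: 0% = growth of cultures given vehicle only.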 The settings on record: S. cerevisiae sgs1 mgt1 strain, active compounds read high. The method in brief: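 Genetically altered yeast, compound exposure, growth inhibition relative to vehicle.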
Test [4] in a line: NCI Yeast Anticancer Drug Screen. Data for the cln2 rad14 strain (AID 165).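 Also: 0% = growth equal to vehicle treated cultures.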 The settings on record: S. cerevisiae cln2 rad14 strain, active compounds read high. The procedure, abridged:
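Growth of compound-exposed yeast (cln2 rad14 genotype) measured and expressed as inhibition relative to vehicle.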

Test [5] can be described thus: NCI Yeast Anticancer Drug Screen. Data for the bub3 strain (AID 167). The settings on record: S. cerevisiae bub3 mutant strain, active compounds read high. The method in brief:
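Compounds were applied to a genetically altered yeast strain carrying a cell-cycle control defect. Growth inhibition was scored against vehicle-treated controls.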

Test [6] in a line: NCI Yeast Anticancer Drug Screen. Data for the mlh1 rad18 strain (AID 175). The settings on record: S. cerevisiae mlh1 rad18 strain growth inhibition, active compounds read high. The method in brief: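 In this whole-cell yeast screen, a strain with altered DNA damage repair is challenged with compound, and its growth is measured against matched vehicle-treated controls.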
Setting [7] is: at 5.0 µM (retest, dose inferred, filed as 0.5).
[8] abbreviates: at 50.0 µM (retest, dose inferred, filed as 5.0).

Molecules are shown by their SMILES. This is part of a sample that, as a whole, favours compounds with a hit. Of some 79,000 tested, about 15% had one in any assay. Values without a mark were called inactive. Active and inactive are the calls of the source. Rule as the data show it: active = growth inhibition above about 70%; inactive = the rest.

Take `CC1(C)CC[C@]2(C(=O)O)[C@H](O)C[C@]3(C)C(=CC[C@@H]4[C@@]5(C)CC[C@H](OC6OCC(O)C(O)C6OC6OCC(O)C(O)C6OC6OCC(O)C(O)C6O)C(C)(C)[C@@H]5CC[C@]43C)[C@@H]2C1` (stereo not given in full): the growth inhibition in test [1] (setting [7]) is 5%; in test [1] (setting [8]), 7%; in test [1] (at 50.0 µM) it was 51.9%; in test [2] (setting [7]), 12%; in test [2] (setting [8]), 54%; in test [2] (at 50.0 µM), 57.1%. Further, the growth inhibition was 8% in test [3] (setting [7]); 33% in test [3] (setting [8]); -13.4% in test [3] (at 50.0 µM); 14% in test [4] (setting [7]); 100% (active) in test [4] (setting [8]); 54% in test [4] (at 50.0 µM). The growth inhibition in test [5] (setting [7]) was 14%; in test [5] (setting [8]) it was 100% (active); in test [5] (at 50.0 µM) it was 48.8%; in test [6] (setting [7]), 5%; in test [6] (setting [8]), 53%; in test [6] (at 50.0 µM) it was 52%.
`CC(=O)N[C@H]1CCC2[C@@H]3CCC4=CC(=O)NCC[C@]4(C)C3CC[C@@]21C` (stereo not given in full): the growth inhibition in test [1] (setting [7]) is 0%; in test [1] (setting [8]), 89% (active); in test [1] (at 50.0 µM) it was 56.5%; in test [2] (setting [7]) it was -2%; in test [2] (setting [8]), 92% (active); in test [2] (at 50.0 µM), 46.6%. Further, the growth inhibition was -3% in test [3] (setting [7]); 58% in test [3] (setting [8]); 56.4% in test [3] (at 50.0 µM); -4% in test [4] (setting [7]); 78% (active) in test [4] (setting [8]); 69.5% in test [4] (at 50.0 µM). The growth inhibition in test [5] (setting [7]) was 6%; in test [5] (setting [8]), 88% (active); in test [5] (at 50.0 µM), 96.2% (active); in test [6] (setting [7]), -2%; in test [6] (setting [8]), 85% (active); in test [6] (at 50.0 µM), 57.5%.
With `Nc1ccc2[nH]c3ccccc3c2c1`, the growth inhibition is -4% in test [1] (setting [7]); 6% in test [1] (setting [8]); 92.3% (active) in test [1] (at 50.0 µM); 0% in test [2] (setting [7]); 1% in test [2] (setting [8]); -17.6% in test [2] (at 50.0 µM). For the same molecule, the growth inhibition in test [3] (setting [7]) is -9%; in test [3] (setting [8]), 0%; in test [3] (at 50.0 µM), 40.2%; in test [4] (setting [7]) it was -5%; in test [4] (setting [8]), 3%; in test [4] (at 50.0 µM), -38%. Also, the growth inhibition was -1% in test [5] (setting [7]); 18% in test [5] (setting [8]); 25.2% in test [5] (at 50.0 µM); 0% in test [6] (setting [7]); 29% in test [6] (setting [8]); 16.8% in test [6] (at 50.0 µM).
In the case of `CN(C)C(=S)NC(=S)Nc1ccc2ccccc2c1`, the growth inhibition in test [1] (setting [7]) was 5%; in test [1] (setting [8]) it was 88% (active); in test [1] (at 50.0 µM), 62.8%; in test [2] (setting [7]), 17%; in test [2] (setting [8]) it was 89% (active); in test [2] (at 50.0 µM), 40.9%. Also, the growth inhibition in test [3] (setting [7]) is 34%; in test [3] (setting [8]), 82% (active); in test [3] (at 50.0 µM) it was 66.2%; in test [4] (setting [7]), 8%; in test [4] (setting [8]) it was 87% (active); in test [4] (at 50.0 µM) it was 46.5%. Further, the growth inhibition in test [5] (setting [7]) was 2%; in test [5] (setting [8]) it was 92% (active); in test [5] (at 50.0 µM) it was 57.4%; in test [6] (setting [7]) it was 12%; in test [6] (setting [8]), 92% (active); in test [6] (at 50.0 µM), 73.3% (active).
As to `C=C1C[C@H](O)[C@H]2C(C[Se]c3ccccc3)C(=O)O[C@@H]2[C@H]2[C@H](C)C(O)C[C@@H]12` (stereo not given in full), the growth inhibition in test [1] (setting [7]) was 2%; in test [1] (setting [8]) it was 35%; in test [1] (at 50.0 µM) it was 43.6%; in test [2] (setting [7]) it was 2%; in test [2] (setting [8]), -7%; in test [2] (at 50.0 µM) it was 20.6%. Further, the growth inhibition was 9% in test [3] (setting [7]); 61% in test [3] (setting [8]); 17.2% in test [3] (at 50.0 µM); -2% in test [4] (setting [7]); 8% in test [4] (setting [8]); -32.1% in test [4] (at 50.0 µM). The growth inhibition in test [5] (setting [7]) was -5%; in test [5] (setting [8]), 21%; in test [5] (at 50.0 µM), 21.8%; in test [6] (setting [7]), 0%; in test [6] (setting [8]) it was 32%; in test [6] (at 50.0 µM), 86.5% (active).
In the case of `CN(C)C[N+](C)(C)Cc1ccc(C[N+](C)(C)C[N+](C)(C)Cc2ccc(CCl)cc2)cc1`, the growth inhibition in test [1] (setting [7]) is 0%; in test [1] (setting [8]), -2%; in test [1] (at 50.0 µM) it was 83% (active); in test [2] (setting [7]), -36%; in test [2] (setting [8]), -1%; in test [2] (at 50.0 µM), 20.4%. The growth inhibition is -2% in test [3] (setting [7]); -1% in test [3] (setting [8]); 69.5% in test [3] (at 50.0 µM); 0% in test [4] (setting [7]); -1% in test [4] (setting [8]); 45% in test [4] (at 50.0 µM). Besides, the growth inhibition in test [5] (setting [7]) is -8%; in test [5] (setting [8]), -1%; in test [5] (at 50.0 µM), 66.2%; in test [6] (setting [7]) it was -2%; in test [6] (setting [8]), -1%; in test [6] (at 50.0 µM), 52.5%.
`CCC[N+]1=C(/C=C/c2cc(C)c3cccnc3c2O)C(C)(C)c2ccccc21`: the growth inhibition in test [1] (setting [7]) was 12%; in test [1] (setting [8]), 94% (active); in test [1] (at 50.0 µM), 93.7% (active); in test [2] (setting [7]) it was 27%; in test [2] (setting [8]) it was 95% (active); in test [2] (at 50.0 µM) it was 90.3% (active). Also, the growth inhibition was 7% in test [3] (setting [7]); 93% (active) in test [3] (setting [8]); 86.5% (active) in test [3] (at 50.0 µM); -7% in test [4] (setting [7]); 90% (active) in test [4] (setting [8]); 81.8% (active) in test [4] (at 50.0 µM). Moreover, the growth inhibition in test [5] (setting [7]) was 4%; in test [5] (setting [8]), 93% (active); in test [5] (at 50.0 µM) it was 92% (active); in test [6] (setting [7]), 19%; in test [6] (setting [8]), 93% (active); in test [6] (at 50.0 µM) it was 93% (active).
Regarding `CC(=O)OC1C(OC(C)=O)C2C(C)CC3OC(=O)C(C)C3CC2(C)C1OC(C)=O` (stereo not given), the growth inhibition was -7% in test [1] (setting [7]); 71% (active) in test [1] (setting [8]); 78.2% (active) in test [1] (at 50.0 µM); 2% in test [2] (setting [7]); 82% (active) in test [2] (setting [8]); 77.2% (active) in test [2] (at 50.0 µM). Also, the growth inhibition in test [3] (setting [7]) was -6%; in test [3] (setting [8]), 69%; in test [3] (at 50.0 µM), 73.6% (active); in test [4] (setting [7]), 34%; in test [4] (setting [8]), 46%; in test [4] (at 50.0 µM) it was 32.4%. The growth inhibition is 9% in test [5] (setting [7]); 80% (active) in test [5] (setting [8]); 67% in test [5] (at 50.0 µM); -18% in test [6] (setting [7]); 81% (active) in test [6] (setting [8]); 72.7% (active) in test [6] (at 50.0 µM).
For `C/C=C\c1cc2c(cc1CC#N)OCO2`, the growth inhibition is 8% in test [1] (setting [7]); 42% in test [1] (setting [8]); -21.3% in test [1] (at 50.0 µM); 5% in test [2] (setting [7]); 14% in test [2] (setting [8]); 20.1% in test [2] (at 50.0 µM). Further, the growth inhibition in test [3] (setting [7]) was 13%; in test [3] (setting [8]) it was 51%; in test [3] (at 50.0 µM) it was 42.5%; in test [4] (setting [7]), 12%; in test [4] (setting [8]), 78% (active); in test [4] (at 50.0 µM) it was 5.6%. In addition, the growth inhibition is 1% in test [5] (setting [7]); -2% in test [5] (setting [8]); 8.25% in test [5] (at 50.0 µM); 17% in test [6] (setting [7]); 39% in test [6] (setting [8]); 25.6% in test [6] (at 50.0 µM).
In the case of `OC1(c2ccccc2)CCC2CCCCC2C1` (stereo not given), the growth inhibition in test [1] (setting [7]) is 3%; in test [1] (setting [8]), 32%; in test [1] (at 50.0 µM) it was 94.4% (active); in test [2] (setting [7]) it was -4%; in test [2] (setting [8]), 52%; in test [2] (at 50.0 µM) it was 96.5% (active). Further, the growth inhibition in test [3] (setting [7]) was 2%; in test [3] (setting [8]) it was 69%; in test [3] (at 50.0 µM), 90.5% (active); in test [4] (setting [7]), -10%; in test [4] (setting [8]) it was 8%; in test [4] (at 50.0 µM) it was 89.5% (active). Moreover, the growth inhibition was 4% in test [5] (setting [7]); 49% in test [5] (setting [8]); 88.5% (active) in test [5] (at 50.0 µM); -14% in test [6] (setting [7]); 63% in test [6] (setting [8]); 81.2% (active) in test [6] (at 50.0 µM).

The values above are taken from PubChem BioAssay (NCI).
